Assay outcomes deposited in PubChem BioAssay by National Center for Advancing Translational Sciences (NCATS).
HT1080-NT tox: kills 2HG-producing HT-1080-NT fibrosarcoma cells; HT-1080-NT fibrosarcoma viability, CellTiter-Glo ATP luminescence, 48 h; actives 1.6% (n = 360,000); Potency, µM (doses to about 46.1 µM), without a hit: at the top dose activity, negative = less viability, actives largely listed as cytotoxic;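 note: NT is the 2HG producing partner of a matched IDH1 knockdown line; potency is the fitted concentration of half-maximal effect; 0% = DMSO-treated cells and -100% = media-only wells without cells; nearly all actives have a fitted effect of over 55% in size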
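Viability by CellTiter-Glo luminescence after 48 h compound exposure at 37C of HT-1080-NT cells (750/well, RPMI, 5% FBS). % activity scaled between DMSO wells and medium-only wells, then curve-fitted and categorized by curve class.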
IL-1B inflam inh: inflammasome signaling inhibition, IL-1 beta readout; activity change, % at 57.5 µM; THP-1 LPS/ATP IL-1B secretion, AlphaLISA, 16 h; stronger effect = lower value; actives 4.7% (n = 360,000); AID 743279; in the data active = activity change below about -50%; inconclusive = mostly about -30% to -49%
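Secreted IL-1B measured by AlphaLISA bead assay after 16 h compound exposure of THP-1 cells; compounds (final up to 57.5 uM) added 1 h before LPS (250 ng/mL) and ATP (1.25 mM) stimulation; lower signal means less secretion.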
TDP1 cell noCPT: qHTS for Inhibitors of human tyrosyl-DNA phosphodiesterase 1 (TDP1): qHTS in cells in absence of CPT; Potency, µM (series often up to 46.2 µM), without a hit: top-dose activity change, negative = growth inhibition, most hits filed as inhibitors; DT40 Tdp1-/- hTDP1 cells, no CPT, ATP luminescence, 48 h; AID 686978, 2013; actives 15% (n = 420,000); note: potency is the fitted concentration of half-maximal effect; nearly all actives have a fitted effect of over 55% in size
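Luminescent ATP content (CellTiter-Glo) served as the growth readout. Knockout chicken DT40 cells expressing human TDP1 were exposed to compounds without camptothecin for a minimum 48 hr at 37 °C.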
TDP1 cell CPT: DT40-hTDP1 cell growth loss with CPT; chicken DT40 Tdp1-/-;hTDP1 cells + 20 nM CPT, ATP luminescence, 48 h; Potency, µM (titrated, usually from 46.2 µM), for inactives: top-dose activity change, negative = growth inhibition, hits mostly inhibitors; actives 12% (n = 420,000); AID 686979; note: potency is the fitted concentration of half-maximal effect; nearly all actives have a fitted effect of over 55% in size
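Chicken DT40 Tdp1-/- cells complemented with human TDP1, 400 cells/well, exposed to compounds plus 20 nM camptothecin for at least 48 h at 37 C; viability read as ATP content by CellTiter-Glo luminescence.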
ELG1 repair inh: inhibitors of ELG1-dependent DNA repair in HEK293T cells; Potency, µM (titrated, usually from 46.1 µM), for the others: at the top dose activity change, negative = inhibition, most hits filed as inhibitors; HEK293T ELG1-luciferase reporter, luminescence, 16 h; DNA damage induced by 5-fluorouridine; actives 2.3% (n = 330,000); note: potency is the fitted concentration of half-maximal effect; nearly all actives have a fitted effect of over 55% in size
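Reporter activity after DNA damage by 5-fluorouridine is monitored. Compound-treated cells incubate 16 hr at 37 °C, then ONE-Glo is added for 30 min before luminescence reading.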
HT1080 IDH1KD tx: kills HT-1080 cells with IDH1 knockdown. HT-1080 IDH1 knockdown viability, ATP luminescence, 48 h. Potency, µM (highest dose often 46.1 µM), for inactives: at the highest dose activity, negative = toxicity, actives largely listed as cytotoxic. actives 2% (n = 360,000). AID 686971;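 note: potency is the fitted concentration of half-maximal effect; 0% = DMSO wells and -100% = cell-free medium wells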
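Knockdown cells (IDH1KD HT-1080) received compounds 2 h after plating at 750 cells/well and were kept 48 h at 37 °C in 5% FBS RPMI. A CellTiter-Glo luminescence read gave % activity for curve fitting.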
Starred values were filed as active, the others as inactive; ? = inconclusive; . = no result given; [ ] = remark or other dose. Compounds with a hit are over-represented: about 19% of the library has one in this group of screens. Unless noted, calls come from the whole dose curve; as a rule, active = well fitted curve in the direction sought with a large enough effect; inconclusive = small, poorly fitted or top-dose-only effect, or another doubt; inactive = no such curve, though single readings can be large; an effect the other way counts as inactive or inconclusive. Unless noted, % is set by controls: 0 for no effect and ±100 for the full control effect.

SMILES	HT1080-NT tox	IL-1B inflam inh	TDP1 cell noCPT	TDP1 cell CPT	ELG1 repair inh	HT1080 IDH1KD tx
C1=C(CCNc2ncnc3nc[nH]c23)CCCC1	4%	32	15µM*	13µM*	?	-5%
NC1=NC(c2ccc(Cl)cc2)N(c2ccc(S(N)(=O)=O)cc2)C(N)=N1 (stereo unspecified)	2%	-21	-5%	5%	-1%	6%
COc1ccc2cnn(-c3ccc(OC(F)(F)Cl)cc3)c(=O)c2c1OC	?	49	2%	13%	28%	15%
COc1ccc(-c2nn(-c3ccccc3)cc2/C=N/N2C(=O)CSC2=S)cc1	25%	-106*	16µM*	18µM*	?	2%
NCC/C=C1/c2ccccc2CSc2ccccc21	14µM*	-18	35µM*	25µM*	-21%	?
Cc1ccccc1-c1nc(CS(=O)CC(=O)NCCc2ccc(Cl)cc2)c(C)o1 (stereo unspecified)	19%	-5	?	16µM*	20%	16%
CCC1CCCCN1C(=O)CSc1nnc(-c2ccco2)o1 (stereo unspecified)	-6%	-3	?	-3%	?	0%
O=C(Nc1ccc(Oc2ccccc2)cc1)c1csc([C@@H]2O[C@H](CO)[C@@H](O)[C@H]2O)n1	?	71	21µM*	16µM*	.	7.3µM*
CC(C)(C)OC(=O)NCC(=O)Oc1cc2oc(=O)cc(-c3ccccc3)c2cc1Cl	-5%	0	?	-21%	?	1%
CCSc1nc2ccccc2n1C(=O)/C=C\c1ccc(OC)c(OC)c1	-20%	-97*	5.2µM*	4.6µM*	?	?
Cc1ccccc1NC(=O)/C=C/c1cccs1	-19%	-25	?	?	?	-20%
COc1cccc(-c2ncc3ccccc3c2COC(=O)c2ccco2)c1	-3%	34	?	?	?	-4%
CCOc1ccc2nc(N3CCCC(C(=O)NCCCN4CCCCC4)C3)sc2c1 (stereo unspecified)	18µM*	0	?	?	?	?
CC1(c2ccc(OC(F)F)cc2)NC(=O)N(CC(=O)Nc2ccc(N3CCCCC3)cc2)C1=O (stereo unspecified)	-5%	-12	?	?	0%	-3%
CC(C)(C)c1ccc(S(=O)(=O)N2CCN(C(=O)C3CCC3)CC2)cc1	2%	12	18µM*	8.2µM*	-4%	1%
CCN(c1ccccc1)S(=O)(=O)c1cccc(C(=O)OCC(=O)c2c(N)n(C)c(=O)n(C)c2=O)c1	-6%	0	18µM*	?	.	0%
COc1cc(OC)c(C(=O)COc2ncnc3ccccc23)c(OC)c1	4%	11	?	?	-20%	7%
Cc1ccc(-n2nnnc2-c2cccnc2)cc1	-7%	0	7%	-8%	-8%	3%
COc1ccc(CCNC(=O)CN2CCN(c3ccccc3Cl)CC2)cc1	-22%	-6	?	-22%	-6%	?
COc1ccc(CCNC(=O)COC(=O)c2ccc(N3CCCC3=O)cc2)cc1OC	0%	41	?	8%	1%	14%
COc1cc(OC)c(NC(=O)Cn2cnc3c(nc4n3CCCCC4)c2=O)cc1Cl	.	.	-16%	-11%	.	.
COCc1c(C(=O)N2CC3CCC2C3)cnn1-c1nccc(-c2ccccc2OC)n1 (stereo unspecified)	.	.	-18%	4%[9.04 µM]	.	.
